This is an account of results in PubChem BioAssay (NCI).

The nature of experiment [1]: NCI Yeast Anticancer Drug Screen. Data for the rad50 strain (AID 155).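 Further: 0% = growth of vehicle-only cultures of the same strain.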 The following applies: S. cerevisiae rad50 strain growth inhibition, stronger effect = higher value. The method in brief: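 Relative growth inhibition (compound vs vehicle) was measured in yeast with a defined repair-gene alteration.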
A short description of experiment [2]: NCI Yeast Anticancer Drug Screen. Data for the mec2-1 strain (AID 157). The following applies: S. cerevisiae mec2-1 strain, stronger effect = higher value. A digest of the protocol: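 Yeast mec2-1 mutant treated with compound. Readout: growth inhibition vs vehicle controls.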
Experiment [3] is described as follows: NCI Yeast Anticancer Drug Screen. Data for the sgs1 mgt1 strain (AID 161).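 Further: 0% = growth of cultures given vehicle only.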 The following applies: S. cerevisiae sgs1 mgt1 strain, stronger effect = higher value. The method in brief:
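Mutant yeast exposed to compound; growth scored against vehicle-only wells.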

Experiment [4] in a line: NCI Yeast Anticancer Drug Screen. Data for the cln2 rad14 strain (AID 165).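 Further: 0% = growth equal to vehicle treated cultures.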 The following applies: S. cerevisiae cln2 rad14 strain, stronger effect = higher value. A digest of the protocol: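 cln2 rad14 yeast strain; compound exposure; growth inhibition read vs vehicle controls.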
The nature of experiment [5]: NCI Yeast Anticancer Drug Screen. Data for the bub3 strain (AID 167). The following applies: S. cerevisiae bub3 mutant strain, stronger effect = higher value. The method in brief:
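Screening used yeast with an engineered genetic alteration affecting cell cycle control. Compound-exposed cultures were compared with vehicle cultures, and reduced growth was taken as inhibition.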

Experiment [6] in a line: NCI Yeast Anticancer Drug Screen. Data for the mlh1 rad18 strain (AID 175). The following applies: S. cerevisiae mlh1 rad18 strain growth inhibition, stronger effect = higher value. A digest of the protocol:
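Yeast w/ defined DNA-repair lesions; compound exposure; growth vs vehicle controls → % inhibition.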

[7] abbreviates: at 5.0 µM (retest, dose inferred, filed as 0.5).
Where [8] appears, read: at 50.0 µM (retest, dose inferred, filed as 5.0).

This is part of a sample that, as a whole, favours compounds with a hit. Of some 79,000 tested, about 15% had one in any assay. Unmarked numbers belong to inactive results. Active and inactive are the calls of the source. No stated cut-off is given here; in the data, active means growth inhibition above about 70%; inactive means the rest.

`O=C(c1ccccc1)N(C(=S)N(C(=O)c1ccccc1)c1ccccc1)c1ccccc1`: the growth inhibition in experiment [1] (setting [7]) was -3%; in experiment [1] (setting [8]), 12%; in experiment [1] (at 50.0 µM), 99% (active); in experiment [2] (setting [7]), -1%; in experiment [2] (setting [8]) it was -2%; in experiment [2] (at 50.0 µM) it was 99.7% (active). For the same compound, the growth inhibition is 1% in experiment [3] (setting [7]); -4% in experiment [3] (setting [8]); 99.2% (active) in experiment [3] (at 50.0 µM); 3% in experiment [4] (setting [7]); -7% in experiment [4] (setting [8]); 98.8% (active) in experiment [4] (at 50.0 µM). Besides, the growth inhibition is 0% in experiment [5] (setting [7]); -3% in experiment [5] (setting [8]); 99% (active) in experiment [5] (at 50.0 µM); -1% in experiment [6] (setting [7]); -3% in experiment [6] (setting [8]); 99.1% (active) in experiment [6] (at 50.0 µM).
For `CCCCN(CCCC)CC(=O)c1ccc2cc(Cl)c3ccccc3c2c1`, the growth inhibition in experiment [1] (setting [7]) is 20%; in experiment [1] (setting [8]), 91% (active); in experiment [1] (at 50.0 µM) it was 95.3% (active); in experiment [2] (setting [7]) it was 23%; in experiment [2] (setting [8]), 93% (active); in experiment [2] (at 50.0 µM), 95.5% (active). In addition, the growth inhibition was 56% in experiment [3] (setting [7]); 90% (active) in experiment [3] (setting [8]); 95.8% (active) in experiment [3] (at 50.0 µM); 7% in experiment [4] (setting [7]); 90% (active) in experiment [4] (setting [8]); 92.7% (active) in experiment [4] (at 50.0 µM). For the same compound, the growth inhibition was 18% in experiment [5] (setting [7]); 91% (active) in experiment [5] (setting [8]); 95.3% (active) in experiment [5] (at 50.0 µM); 31% in experiment [6] (setting [7]); 84% (active) in experiment [6] (setting [8]); 94.7% (active) in experiment [6] (at 50.0 µM).
Regarding `NNc1cc(Cl)ccc1Cl`, the growth inhibition in experiment [1] (setting [7]) is 73% (active); in experiment [1] (setting [8]), 93% (active); in experiment [1] (at 50.0 µM), 90.7% (active); in experiment [2] (setting [7]), 91% (active); in experiment [2] (setting [8]) it was 99% (active); in experiment [2] (at 50.0 µM) it was 91.8% (active). For the same compound, the growth inhibition in experiment [3] (setting [7]) was 57%; in experiment [3] (setting [8]), 98% (active); in experiment [3] (at 50.0 µM), 94% (active); in experiment [4] (setting [7]) it was 80% (active); in experiment [4] (setting [8]) it was 98% (active); in experiment [4] (at 50.0 µM), 91.8% (active). For the same compound, the growth inhibition in experiment [5] (setting [7]) was 89% (active); in experiment [5] (setting [8]) it was 99% (active); in experiment [5] (at 50.0 µM) it was 91.5% (active); in experiment [6] (setting [7]), 55%; in experiment [6] (setting [8]) it was 100% (active); in experiment [6] (at 50.0 µM), 90.7% (active).
As for `O=C1c2c(F)c(F)c(F)c(F)c2SC2=NCCN12`, the growth inhibition was 2% in experiment [1] (setting [7]); 99% (active) in experiment [1] (setting [8]); 78.4% (active) in experiment [1] (at 50.0 µM); -4% in experiment [2] (setting [7]); 98% (active) in experiment [2] (setting [8]); 80.4% (active) in experiment [2] (at 50.0 µM). The growth inhibition in experiment [3] (setting [7]) is -10%; in experiment [3] (setting [8]) it was 97% (active); in experiment [3] (at 50.0 µM) it was 76.5% (active); in experiment [4] (setting [7]), -23%; in experiment [4] (setting [8]), 98% (active); in experiment [4] (at 50.0 µM) it was 76.8% (active). The growth inhibition is -31% in experiment [5] (setting [7]); 99% (active) in experiment [5] (setting [8]); 83.2% (active) in experiment [5] (at 50.0 µM); 11% in experiment [6] (setting [7]); 98% (active) in experiment [6] (setting [8]); 78.7% (active) in experiment [6] (at 50.0 µM).
With `OC(CCl)c1ccc2ccc3c(c2c1)Nc1ccccc1S3` (stereo not given), the growth inhibition in experiment [1] (setting [7]) is 0%; in experiment [1] (setting [8]) it was 80% (active); in experiment [1] (at 50.0 µM), 80.4% (active); in experiment [2] (setting [7]) it was -1%; in experiment [2] (setting [8]), 88% (active); in experiment [2] (at 50.0 µM), 97.2% (active). In addition, the growth inhibition in experiment [3] (setting [7]) is 2%; in experiment [3] (setting [8]) it was 83% (active); in experiment [3] (at 50.0 µM), 97.2% (active); in experiment [4] (setting [7]), -1%; in experiment [4] (setting [8]), 75% (active); in experiment [4] (at 50.0 µM), 78.8% (active). Moreover, the growth inhibition in experiment [5] (setting [7]) is 4%; in experiment [5] (setting [8]), 87% (active); in experiment [5] (at 50.0 µM), 87.9% (active); in experiment [6] (setting [7]), -1%; in experiment [6] (setting [8]) it was 86% (active); in experiment [6] (at 50.0 µM), 96.5% (active).
For the compound `O=S(=O)(c1cc(Cl)c(Cl)cc1Cl)N(CCCCCN(S(=O)(=O)c1cc(Cl)c(Cl)cc1Cl)S(=O)(=O)c1cc(Cl)c(Cl)cc1Cl)S(=O)(=O)c1cc(Cl)c(Cl)cc1Cl`, the growth inhibition in experiment [1] (setting [7]) is -9%; in experiment [1] (setting [8]) it was -3%; in experiment [1] (at 50.0 µM), 98.6% (active); in experiment [2] (setting [7]) it was -11%; in experiment [2] (setting [8]) it was -13%; in experiment [2] (at 50.0 µM), 98.2% (active). In addition, the growth inhibition was -14% in experiment [3] (setting [7]); -23% in experiment [3] (setting [8]); 97.1% (active) in experiment [3] (at 50.0 µM); -10% in experiment [4] (setting [7]); -8% in experiment [4] (setting [8]); 96% (active) in experiment [4] (at 50.0 µM). For the same compound, the growth inhibition in experiment [5] (setting [7]) was 19%; in experiment [5] (setting [8]) it was 4%; in experiment [5] (at 50.0 µM), 98.9% (active); in experiment [6] (setting [7]), -29%; in experiment [6] (setting [8]), -17%; in experiment [6] (at 50.0 µM) it was 97.8% (active).
As for `CC(NC(=O)OC(C)(C)C)C(=O)NC(Cc1ccccc1)C(=O)NCC(=O)Oc1c(Cl)c(Cl)c(Cl)c(Cl)c1Cl` (stereo not given), the growth inhibition in experiment [1] (setting [7]) is 30%; in experiment [1] (setting [8]), 66%; in experiment [1] (at 50.0 µM), 65.4%; in experiment [2] (setting [7]), 27%; in experiment [2] (setting [8]) it was 45%; in experiment [2] (at 50.0 µM) it was 71.5% (active). In addition, the growth inhibition in experiment [3] (setting [7]) was 41%; in experiment [3] (setting [8]) it was 72% (active); in experiment [3] (at 50.0 µM), 77% (active); in experiment [4] (setting [7]) it was 27%; in experiment [4] (setting [8]) it was 55%; in experiment [4] (at 50.0 µM) it was 46.5%. Also, the growth inhibition is 35% in experiment [5] (setting [7]); 61% in experiment [5] (setting [8]); 56.5% in experiment [5] (at 50.0 µM); 68% in experiment [6] (setting [7]); 79% (active) in experiment [6] (setting [8]); 73.4% (active) in experiment [6] (at 50.0 µM).
Take `C/C(=N\NC(=S)N/N=C(\C)c1ccccn1)c1ccccn1`: the growth inhibition is 93% (active) in experiment [1] (setting [7]); 99% (active) in experiment [1] (setting [8]); 88.2% (active) in experiment [1] (at 50.0 µM); 90% (active) in experiment [2] (setting [7]); 99% (active) in experiment [2] (setting [8]); 91.5% (active) in experiment [2] (at 50.0 µM). The growth inhibition in experiment [3] (setting [7]) was 88% (active); in experiment [3] (setting [8]), 99% (active); in experiment [3] (at 50.0 µM), 84.7% (active); in experiment [4] (setting [7]), 93% (active); in experiment [4] (setting [8]) it was 98% (active); in experiment [4] (at 50.0 µM) it was 88.2% (active). Further, the growth inhibition in experiment [5] (setting [7]) is 95% (active); in experiment [5] (setting [8]), 99% (active); in experiment [5] (at 50.0 µM), 87.9% (active); in experiment [6] (setting [7]), 93% (active); in experiment [6] (setting [8]), 99% (active); in experiment [6] (at 50.0 µM) it was 83% (active).
`c1ccc2c(c1)N=c1ccccc1=P21c2ccccc2Nc2ccccc21`: the growth inhibition was 89% (active) in experiment [1] (setting [7]); 99% (active) in experiment [1] (setting [8]); 87.3% (active) in experiment [1] (at 50.0 µM); 93% (active) in experiment [2] (setting [7]); 99% (active) in experiment [2] (setting [8]); 90.9% (active) in experiment [2] (at 50.0 µM). The growth inhibition in experiment [3] (setting [7]) is 84% (active); in experiment [3] (setting [8]) it was 99% (active); in experiment [3] (at 50.0 µM), 87.8% (active); in experiment [4] (setting [7]), 85% (active); in experiment [4] (setting [8]), 99% (active); in experiment [4] (at 50.0 µM) it was 89.5% (active). Moreover, the growth inhibition in experiment [5] (setting [7]) is 97% (active); in experiment [5] (setting [8]) it was 99% (active); in experiment [5] (at 50.0 µM), 89.8% (active); in experiment [6] (setting [7]) it was 92% (active); in experiment [6] (setting [8]) it was 99% (active); in experiment [6] (at 50.0 µM), 83.2% (active).
For the compound `CSC(=S)NN=C(c1ccccc1)c1ccccc1`, the growth inhibition in experiment [1] (setting [7]) is 9%; in experiment [1] (setting [8]), 97% (active); in experiment [1] (at 50.0 µM), 55.6%; in experiment [2] (setting [7]) it was 13%; in experiment [2] (setting [8]) it was 99% (active); in experiment [2] (at 50.0 µM) it was 39.4%. Also, the growth inhibition in experiment [3] (setting [7]) was 18%; in experiment [3] (setting [8]), 99% (active); in experiment [3] (at 50.0 µM), 69.8%; in experiment [4] (setting [7]), 7%; in experiment [4] (setting [8]), 91% (active); in experiment [4] (at 50.0 µM) it was 53.9%. Besides, the growth inhibition in experiment [5] (setting [7]) was 0%; in experiment [5] (setting [8]), 98% (active); in experiment [5] (at 50.0 µM), 86.2% (active); in experiment [6] (setting [7]), 16%; in experiment [6] (setting [8]) it was 99% (active); in experiment [6] (at 50.0 µM), 81.8% (active).
